A short description of experiment [1]: NCI Yeast Anticancer Drug Screen. Data for the rad50 strain (AID 155).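 Further: 0% = growth of vehicle-only cultures of the same strain.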 To be noted: S. cerevisiae rad50 strain growth inhibition, active compounds read high. In outline:
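Readout: growth inhibition relative to vehicle-treated cultures. Compound exposure was carried out in a genetically defined yeast strain deficient in DNA damage repair.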

A short description of experiment [2]: NCI Yeast Anticancer Drug Screen. Data for the mec2-1 strain (AID 157). To be noted: S. cerevisiae mec2-1 strain, active compounds read high. The method in brief:
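Cells of the genetically defined mec2-1 yeast strain are incubated with test compound. Inhibition of growth is calculated against vehicle-treated controls.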

Experiment [3] is described as follows: NCI Yeast Anticancer Drug Screen. Data for the sgs1 mgt1 strain (AID 161).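 Further: 0% = growth of cultures given vehicle only.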 To be noted: S. cerevisiae sgs1 mgt1 strain, active compounds read high. In outline: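 Test agents were incubated with a DNA-repair-mutant yeast strain. Growth was then read and compared against vehicle-treated controls.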
Experiment [4] is described as follows: NCI Yeast Anticancer Drug Screen. Data for the cln2 rad14 strain (AID 165).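 Further: 0% = growth equal to vehicle treated cultures.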 To be noted: S. cerevisiae cln2 rad14 strain, active compounds read high. In outline:
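The screen exposed genetically defined yeast (cln2 rad14) to test compounds and scored growth inhibition relative to vehicle-treated controls.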

Experiment [5] can be described thus: NCI Yeast Anticancer Drug Screen. Data for the bub3 strain (AID 167). As to conditions: S. cerevisiae bub3 mutant strain, active compounds read high. The method in brief:
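Readout: yeast growth inhibition, expressed relative to vehicle-only wells. The test organism is a mutant strain from a panel with lesions in DNA repair or checkpoint genes.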

The nature of experiment [6]: NCI Yeast Anticancer Drug Screen. Data for the mlh1 rad18 strain (AID 175). To be noted: S. cerevisiae mlh1 rad18 strain growth inhibition, active compounds read high. In outline: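 Compound-treated yeast growth, normalised to vehicle controls. Strain bears defined DNA repair mutations.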
[7] abbreviates: at 5.0 µM (retest, dose inferred, filed as 0.5).
Setting [8] is: at 50.0 µM (retest, dose inferred, filed as 5.0).

The panel holds about 79,000 compounds, 15% with a hit somewhere; the sample as a whole holds those more often. Unmarked numbers belong to inactive results. Activity calls are given as the source filed them. No stated cut-off is given here; in the data, active means growth inhibition above about 70%; inactive means the rest.

Take `O=[N+]([O-])c1ccc(O)c(/C=N\NC(=S)Nc2ccc3cn[nH]c3c2)c1`: the growth inhibition in experiment [1] (setting [7]) is -2%; in experiment [1] (setting [8]) it was 33%; in experiment [1] (at 50.0 µM), 74.3% (active); in experiment [2] (setting [7]), 1%; in experiment [2] (setting [8]) it was 20%; in experiment [2] (at 50.0 µM) it was 47.2%. Besides, the growth inhibition was 11% in experiment [3] (setting [7]); 37% in experiment [3] (setting [8]); 41.2% in experiment [3] (at 50.0 µM); -17% in experiment [4] (setting [7]); 37% in experiment [4] (setting [8]); 32.6% in experiment [4] (at 50.0 µM). The growth inhibition in experiment [5] (setting [7]) was -2%; in experiment [5] (setting [8]), 52%; in experiment [5] (at 50.0 µM), 49.1%; in experiment [6] (setting [7]), 12%; in experiment [6] (setting [8]), 41%; in experiment [6] (at 50.0 µM), 30.8%.
For `CC(C)(C)c1cc2c3c(c1)Oc1cc(C(C)(C)C)cc4c1C3(O)c1c(cc(C(C)(C)C)cc1O4)O2`, the growth inhibition is 19% in experiment [1] (setting [7]); 99% (active) in experiment [1] (setting [8]); 89.8% (active) in experiment [1] (at 50.0 µM); 22% in experiment [2] (setting [7]); 100% (active) in experiment [2] (setting [8]); 88.5% (active) in experiment [2] (at 50.0 µM). Also, the growth inhibition in experiment [3] (setting [7]) is -5%; in experiment [3] (setting [8]), 99% (active); in experiment [3] (at 50.0 µM), 86.4% (active); in experiment [4] (setting [7]) it was 14%; in experiment [4] (setting [8]), 98% (active); in experiment [4] (at 50.0 µM), 87.3% (active). Besides, the growth inhibition in experiment [5] (setting [7]) is 12%; in experiment [5] (setting [8]) it was 98% (active); in experiment [5] (at 50.0 µM), 84.7% (active); in experiment [6] (setting [7]), 14%; in experiment [6] (setting [8]) it was 100% (active); in experiment [6] (at 50.0 µM), 87.7% (active).
`CN(C)c1ccc(C=Nc2cnc3ccccc3c2)cc1`: the growth inhibition in experiment [1] (setting [7]) is -10%; in experiment [1] (setting [8]), 10%; in experiment [1] (at 50.0 µM), -54.4%; in experiment [2] (setting [7]), -5%; in experiment [2] (setting [8]), -13%; in experiment [2] (at 50.0 µM) it was -14.3%. Moreover, the growth inhibition in experiment [3] (setting [7]) is -4%; in experiment [3] (setting [8]), -1%; in experiment [3] (at 50.0 µM), -3.05%; in experiment [4] (setting [7]), -32%; in experiment [4] (setting [8]), -14%; in experiment [4] (at 50.0 µM), -43.7%. Besides, the growth inhibition in experiment [5] (setting [7]) was 2%; in experiment [5] (setting [8]) it was 5%; in experiment [5] (at 50.0 µM), -3.65%; in experiment [6] (setting [7]), 0%; in experiment [6] (setting [8]) it was 10%; in experiment [6] (at 50.0 µM), -6.35%.
`CCCC(=O)c1ccc(OC)cc1`: the growth inhibition is 0% in experiment [1] (setting [7]); 28% in experiment [1] (setting [8]); 41.9% in experiment [1] (at 50.0 µM); 1% in experiment [2] (setting [7]); 70% (active) in experiment [2] (setting [8]); -11.3% in experiment [2] (at 50.0 µM). Besides, the growth inhibition was 0% in experiment [3] (setting [7]); 13% in experiment [3] (setting [8]); 14.9% in experiment [3] (at 50.0 µM); 1% in experiment [4] (setting [7]); 10% in experiment [4] (setting [8]); 17.6% in experiment [4] (at 50.0 µM). Moreover, the growth inhibition was -6% in experiment [5] (setting [7]); 98% (active) in experiment [5] (setting [8]); 20.9% in experiment [5] (at 50.0 µM); -1% in experiment [6] (setting [7]); 61% in experiment [6] (setting [8]); 6.25% in experiment [6] (at 50.0 µM).
In the case of `NC(=O)N/N=C/c1ccc(Cl)s1`, the growth inhibition was 4% in experiment [1] (setting [7]); 42% in experiment [1] (setting [8]); 94.4% (active) in experiment [1] (at 50.0 µM); 4% in experiment [2] (setting [7]); 21% in experiment [2] (setting [8]); 59% in experiment [2] (at 50.0 µM). In addition, the growth inhibition was 2% in experiment [3] (setting [7]); 31% in experiment [3] (setting [8]); 88.8% (active) in experiment [3] (at 50.0 µM); -1% in experiment [4] (setting [7]); 10% in experiment [4] (setting [8]); 52.5% in experiment [4] (at 50.0 µM). For the same molecule, the growth inhibition in experiment [5] (setting [7]) was 3%; in experiment [5] (setting [8]), 35%; in experiment [5] (at 50.0 µM), 82.5% (active); in experiment [6] (setting [7]), 1%; in experiment [6] (setting [8]), 31%; in experiment [6] (at 50.0 µM) it was 89.2% (active).
Regarding `O=C(O)C(=O)Cc1ccc(O)cc1`, the growth inhibition in experiment [1] (setting [7]) was -18%; in experiment [1] (setting [8]), -30%; in experiment [1] (at 50.0 µM) it was 68.2%; in experiment [2] (setting [7]) it was -20%; in experiment [2] (setting [8]), -25%; in experiment [2] (at 50.0 µM), 12.7%. Further, the growth inhibition in experiment [3] (setting [7]) is -10%; in experiment [3] (setting [8]), -26%; in experiment [3] (at 50.0 µM) it was 57%; in experiment [4] (setting [7]), -5%; in experiment [4] (setting [8]), 7%; in experiment [4] (at 50.0 µM) it was 49.1%. In addition, the growth inhibition in experiment [5] (setting [7]) is -24%; in experiment [5] (setting [8]) it was -20%; in experiment [5] (at 50.0 µM), 70.7% (active); in experiment [6] (setting [7]), -48%; in experiment [6] (setting [8]), -69%; in experiment [6] (at 50.0 µM), 61%.
Regarding `O=C(/C=C\c1ccc([N+](=O)[O-])o1)/C=C/c1ccc([N+](=O)[O-])o1`, the growth inhibition in experiment [1] (setting [7]) was 36%; in experiment [1] (setting [8]), 96% (active); in experiment [1] (at 50.0 µM), 96.8% (active); in experiment [2] (setting [7]) it was 33%; in experiment [2] (setting [8]), 98% (active); in experiment [2] (at 50.0 µM), 97.1% (active). The growth inhibition is 52% in experiment [3] (setting [7]); 98% (active) in experiment [3] (setting [8]); 95% (active) in experiment [3] (at 50.0 µM); 28% in experiment [4] (setting [7]); 97% (active) in experiment [4] (setting [8]); 92.7% (active) in experiment [4] (at 50.0 µM). The growth inhibition is 38% in experiment [5] (setting [7]); 97% (active) in experiment [5] (setting [8]); 94.9% (active) in experiment [5] (at 50.0 µM); 91% (active) in experiment [6] (setting [7]); 96% (active) in experiment [6] (setting [8]); 98.2% (active) in experiment [6] (at 50.0 µM).
Regarding `CCCCCNc1ccc2c(cc1=O)C(NC(C)=O)CCc1cc(OC)c(OC)c(OC)c1-2` (configuration not stated), the growth inhibition is 16% in experiment [1] (setting [7]); 89% (active) in experiment [1] (setting [8]); 13.4% in experiment [1] (at 50.0 µM); 10% in experiment [2] (setting [7]); 97% (active) in experiment [2] (setting [8]); 19.8% in experiment [2] (at 50.0 µM). The growth inhibition in experiment [3] (setting [7]) is 11%; in experiment [3] (setting [8]) it was 98% (active); in experiment [3] (at 50.0 µM), 18.2%; in experiment [4] (setting [7]), 16%; in experiment [4] (setting [8]), 93% (active); in experiment [4] (at 50.0 µM) it was 71.7% (active). For the same molecule, the growth inhibition in experiment [5] (setting [7]) is 21%; in experiment [5] (setting [8]), 97% (active); in experiment [5] (at 50.0 µM) it was 45.2%; in experiment [6] (setting [7]), 19%; in experiment [6] (setting [8]), 95% (active); in experiment [6] (at 50.0 µM), 24.9%.
With `CC#CC(=O)Nc1ccccc1CC(c1c[nH]c2ccccc12)c1c[nH]c2ccccc12`, the growth inhibition in experiment [1] (setting [7]) is 50%; in experiment [1] (setting [8]), 50%; in experiment [1] (at 50.0 µM), 75.4% (active); in experiment [2] (setting [7]) it was 31%; in experiment [2] (setting [8]), 31%; in experiment [2] (at 50.0 µM) it was 55.1%. The growth inhibition was 40% in experiment [3] (setting [7]); 40% in experiment [3] (setting [8]); 67.5% in experiment [3] (at 50.0 µM); 19% in experiment [4] (setting [7]); 19% in experiment [4] (setting [8]); 67.7% in experiment [4] (at 50.0 µM). The growth inhibition in experiment [5] (setting [7]) was 32%; in experiment [5] (setting [8]), 32%; in experiment [5] (at 50.0 µM), 60.8%; in experiment [6] (setting [7]) it was 35%; in experiment [6] (setting [8]) it was 35%; in experiment [6] (at 50.0 µM) it was 53.8%.

The values are drawn from PubChem BioAssay (NCI).
